# Assay outcomes (PubChem)
# Peg3 promoter: inhibitors of Peg3 promoter; HeLa PEG-Prom luciferase reporter, luminescence, overnight; inhibition, % at 20 µM; actives 1.7% (n = 360,000); AID 588405;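 active = inhibition of at least 50% at 20 µM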
# CF NFkB inh: blocks PAF-induced NF-kB reporter in cystic fibrosis cells. KKLEB NF-kB-GFP reporter, GFP fluorescence overnight. inhibition, % at 5 µM. actives 0.86% (n = 360,000);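 active = at least 50% inhibition at 5 µM, scaled per plate between neutral and stimulator controls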;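 also: PAF is a Pseudomonas aeruginosa culture filtrate used as stimulus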
# KKLEB cytotox: counter-screen for CF NF-kB inhibitors: cytotoxicity; activity change (cytotoxicity), % at 5 µM; AID 602141; KKLEB CF airway cells viability, ATPlite luminescence, overnight; active compounds read low; cells stimulated with P. aeruginosa culture filtrate; actives 0.36% (n = 360,000);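 active = corrected activity change at or below -50% at 5 µM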
# LGR2 antag: inhibitors of bursicon-induced Drosophila LGR2 receptor cAMP signaling; actives 0.35% (n = 380,000); AID 720647; inhibition, % at 9.99 µM; HEK293 LGR2, CRE-luciferase, bursicon-stimulated, 4 h;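 active = drop in luminescence signal, shown as inhibition above about 50% in the replicate tests, limit read from the data, passing the limit was not always enough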;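 also: agonist challenge used bursicon conditioned medium at about half maximal strength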
# Mdm2 MdmX PPI: disrupts the human Mdm2-MdmX interaction; O15151+Q00987; SaOS-2 split-luciferase Mdm2/MdmX complementation, luminescence; inhibition, % at 8 µM; actives 3% (n = 330,000); AID 485346;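 active = inhibition of at least 50% at 8 µM in the primary screen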
# Target sequence (O15151 whole entry, looked up): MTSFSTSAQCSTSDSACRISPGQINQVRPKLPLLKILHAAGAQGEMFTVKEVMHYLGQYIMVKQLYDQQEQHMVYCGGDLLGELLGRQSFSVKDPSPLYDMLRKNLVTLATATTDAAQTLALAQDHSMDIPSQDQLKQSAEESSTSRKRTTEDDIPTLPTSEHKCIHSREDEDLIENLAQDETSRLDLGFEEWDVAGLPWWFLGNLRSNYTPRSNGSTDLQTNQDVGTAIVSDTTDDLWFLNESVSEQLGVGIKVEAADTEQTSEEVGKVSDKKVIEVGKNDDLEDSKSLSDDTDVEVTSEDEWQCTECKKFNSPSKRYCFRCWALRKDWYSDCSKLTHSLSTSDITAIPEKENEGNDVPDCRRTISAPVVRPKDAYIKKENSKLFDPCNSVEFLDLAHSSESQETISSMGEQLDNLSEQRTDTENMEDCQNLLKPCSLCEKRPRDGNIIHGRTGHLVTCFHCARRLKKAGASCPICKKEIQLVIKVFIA
# Target sequence (Q00987 whole entry, looked up): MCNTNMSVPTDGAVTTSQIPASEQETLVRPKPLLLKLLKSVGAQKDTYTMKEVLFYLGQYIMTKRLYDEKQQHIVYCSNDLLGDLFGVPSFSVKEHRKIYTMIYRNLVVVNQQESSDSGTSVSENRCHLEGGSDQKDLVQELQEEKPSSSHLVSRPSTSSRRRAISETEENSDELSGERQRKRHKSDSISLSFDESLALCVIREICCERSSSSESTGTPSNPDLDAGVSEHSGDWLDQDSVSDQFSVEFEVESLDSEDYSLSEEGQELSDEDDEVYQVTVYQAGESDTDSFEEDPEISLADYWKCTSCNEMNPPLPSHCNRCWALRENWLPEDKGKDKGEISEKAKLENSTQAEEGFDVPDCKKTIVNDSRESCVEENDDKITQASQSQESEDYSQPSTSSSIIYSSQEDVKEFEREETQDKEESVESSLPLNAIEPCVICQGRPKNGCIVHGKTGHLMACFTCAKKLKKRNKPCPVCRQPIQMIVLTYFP
# HSP90 inh: blocks HSP90-mediated luciferase refolding in reticulocyte lysate; AID 1789; inhibition, % at 5.6 µM; actives 0.91% (n = 290,000); Rabbit reticulocyte lysate, luciferase refolding luminescence, 3 h;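 active = inhibition above the screen-wide mean plus 3 SD, computed separately per campaign, cut at about 16% in these data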;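 also: inhibitors lower the luminescence because luciferase stays unfolded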
# Mdm2 MdmX conf: human Mdm2/MdmX binding inhibition, confirmed; shares compounds with Mdm2 MdmX PPI; luminescent assay; inhibition, % at 8 µM; actives 55% (n = 10,000); AID 489028; in the data active = inhibition above about 40%
# Full FLuc ctr: counter-screen for Mdm2/MdmX inhibitors: full-length luciferase | SaOS-2 full-length luciferase counterscreen, luminescence | actives 77% (n = 6,200) | shares compounds with Mdm2 MdmX PPI | inhibition, % at 8 µM;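 active = mean inhibition at 8 µM reaching about 37%, which flags the compound as non-specific, limit read from the data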;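 also: p53-null SaOS-2 cells with luciferase driven by a doxycycline-inducible promoter; compound on cells about two nights before reading with doxycycline added after day one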
# Numbers stand for hits; - = inactive; . = no result given. Shown are actives, neighbours in structure and some others; about 3.6% of the full set was active somewhere.
SMILES,Peg3 promoter,CF NFkB inh,KKLEB cytotox,LGR2 antag,Mdm2 MdmX PPI,HSP90 inh,Mdm2 MdmX conf,Full FLuc ctr
O=C(COC(=O)c1n[nH]c2ccccc12)NC(=O)NC12CC3CC(CC(C3)C1)C2,-,-,-,.,53.9,-,-,71.9
COc1cc(OC)c(OC)cc1/C=C/C(=O)c1ccc(NS(=O)(=O)c2ccc(C)cc2)cc1,-,-,-,-,58.8,-,-,.
CC(C)(C)N(Cc1cc2ccccc2[nH]c1=O)C(=O)C1CCCCC1,-,-,-,-,62.2,-,64.4,89.2
CC1=CC(C)(C)N(S(=O)(=O)c2ccc(C)cc2)c2cc(C)ccc21,-,51.4,-,.,53.6,-,69.5,122.4
COc1ccc2c(c1)O[C@H](c1ccc3c(c1)OCO3)[C@@H](OC(=O)N[C@H](C)C1CCCCC1)C2=O,.,.,.,.,59.4,-,-,.
C/C(=N\Nc1ccc(S(N)(=O)=O)cc1[N+](=O)[O-])c1cccnc1,-,-,-,-,58.2,-,-,.
COC(=O)c1ccc(CSC2=NC[C@@H]3[C@@H]4C(=O)N(Cc5ccccc5)C(=O)[C@@H]4[C@](Cc4ccccc4)(C(=O)OC)N23)cc1,-,-,-,-,-,.,.,.
Oc1cccnc1Sc1cccc(C(F)(F)F)c1,-,-,-,-,-,.,.,.
COc1ccc(Cl)cc1NC(=O)Cn1cccc1,-,-,-,-,-,-,.,.
C=CCOc1ccc(/C=C/C(=O)Nc2ccc(C(=O)NC)cc2)cc1,-,-,-,-,75,-,-,.
C[C@]12CCC(=O)C=C1CC[C@@H]1[C@@H]2CC[C@@]2(C)[C@H]1CC[C@]2(O)C(=O)CO,-,-,-,-,-,-,.,.
O=C1NC[C@H](c2ccccc2)OC(=O)[C@H](Cc2ccc(F)cc2)C/C=C\C[C@H]1CC(=O)N(CCO)Cc1ccccc1,54.1,102.5,-86.4,58.4,80.5,.,62.9,46.6
Cc1cc(OCC(=O)Nc2ccccn2)c2c(C)c(C)c(=O)oc2c1,-,-,-,-,52.4,-,-,.
Oc1c(Cl)cc(Cl)cc1C1Nc2ccccc2-n2cccc21 (stereo not drawn),-,-,-,-,-,-,.,.
CN(C)CCCNC(=O)C[C@H]1C[C@H](C(=O)N2CCOCC2)[C@@]2(CCC3CCCC3)c3[nH]c4cc(-c5ccco5)ccc4c3CCN2C1=O,95.0,-,-,-,94.9,.,-,.
COc1ccc2cc(C)c3nnc(SCC(=O)Nc4nc(-c5ccc(F)cc5)cs4)n3c2c1,65.5,-,-,-,86.4,-,-,.
COc1ccc(C(=O)N2CCC(NC(=O)C(Cc3ccccc3OC)NC(C)=O)CC2)cc1 (stereo not drawn),-,-,-,-,-,-,.,.
C[C@H]1CN([C@@H](C)CO)S(=O)(=O)c2ccc(C#CC3CCCC3)cc2O[C@H]1CN(C)C(=O)Cc1ccccc1,.,.,.,-,.,.,.,.
C[C@@H](NC(=O)C[C@@H]1C[C@H]2c3cc(NC(=O)C4CCC4)ccc3O[C@H]2[C@H](CO)O1)c1ccccc1,.,.,.,-,.,.,.,.
CN1c2ccc(-c3cccc(F)c3)cc2[C@@H]2[C@@H](CCN2C(=O)Cc2ccccc2)[C@H]1CO,.,.,.,-,.,.,.,.
COc1ccc(CS(=O)(=O)/C(Cl)=C(/Cl)C(=O)Nc2ccc(OC)nc2)cc1,104,88,-86,.,94,-,97,51
C/C=C/c1ccc([C@H]2[C@@H](CO)N(CCC(F)(F)F)C23CN(C(=O)CC)C3)cc1,.,.,.,-,.,.,.,.
CC(=O)NC(=S)Nc1ccc(NC(=S)NC(=O)/C=C/c2ccco2)cc1,-,-,-,-,73,-,65,-
COCCn1c(=O)[nH]c(=O)c2c1nc(-c1ccc(-c3ccc(Cl)cc3[N+](=O)[O-])o1)n2Cc1ccccc1,-,-,-,.,-,-,.,.
CCOC(=O)c1c(CSc2nc(C)cc(C)c2C#N)n(C)c2cc(Br)c(OC(C)=O)cc12,-,-,-55,-,72,-,-,.
SMILES,Peg3 promoter,CF NFkB inh,KKLEB cytotox,LGR2 antag,Mdm2 MdmX PPI,HSP90 inh,Mdm2 MdmX conf,Full FLuc ctr
N#CC(c1ccc(Cl)nn1)c1ccc(Cl)cc1Cl (stereo not drawn),-,-,-,.,55.8,-,-,.
Cc1ccc(Nc2nc(-c3sc(C)nc3C)cs2)cc1,-,-,-,-,-,-,.,.
C[C@@H]1CCCCO[C@@H](CN(C)Cc2ccccc2)[C@H](C)CN([C@H](C)CO)C(=O)c2cc(NC(=O)NC3CCCCC3)ccc2O1,.,.,.,-,.,.,.,.
COc1ccc(-c2ccc3[nH]c4c(c3c2)CCN2C(=O)[C@@H]([C@H](C)O)[C@@H](N(C)C(=O)Nc3cc(Cl)cc(Cl)c3)C[C@@H]42)cc1,-,-,-,-,.,.,.,.
C#CCN(C[C@@H]1[C@@H](OC(=O)NCc2ccccc2F)[C@@H](OC(=O)NCc2ccccc2F)Cn2c(=O)n(CCCCCC)c(=O)n21)S(=O)(=O)c1ccc(C)cc1,-,-,-,-,.,.,.,.
COc1cc2c(cc1NC(=O)c1cccc([N+](=O)[O-])c1)oc1ccccc12,-,-,-,.,71.0,-,-,.
O=C(Cc1ccccc1)NS(=O)(=O)c1ccc(N=NN2CCOCC2)cc1,-,-,-,-,86.5,-,-,.
Cc1nc(C(=O)Nc2ccccc2)sc1C1(C)CC(c2cccnc2)=NO1 (stereo not drawn),-,-,-,-,-,.,.,.
COc1ccc(S(=O)(=O)N(C)C[C@@H]2OCCCC[C@H](C)Oc3ccc(NC(=O)Nc4ccc(F)cc4)cc3C(=O)N([C@@H](C)CO)C[C@@H]2C)cc1,.,.,.,-,.,.,.,.
O=C(Nc1ccccc1F)N[C@H]1CC[C@H](CCNC(=O)C2CCCCC2)O[C@H]1CO,.,.,.,-,.,.,.,.
Cc1cc2nc(-c3ccc(SCC(=O)Nc4ccc(S(=O)(=O)N5CCCC5)cc4)nc3)[nH]c2cc1C,-,-,-54,-,69,-,-,.
COc1cccc(CNC(=O)C[C@H]2C=C[C@H](NC(=O)C3CCC3)[C@@H](CO)O2)c1,.,.,.,-,.,.,.,.
Cc1ccc(S(=O)(=O)N(C)C[C@H]2Oc3c(NC(=O)Nc4ccccc4)cccc3C(=O)N([C@@H](C)CO)C[C@@H]2C)cc1,.,.,.,-,.,.,.,.
Oc1ccc(Br)cc1-c1ccnn1-c1ccccc1,-,-,-,-,64.0,-,57.2,50.3
CCCNC(=O)N1CCC2(CC1)CN(C(=O)c1ccncc1)[C@@H](CO)c1[nH]c3cc(OC)ccc3c12,.,.,.,-,.,.,.,.
COc1ccccc1-c1cc(-c2ccccc2)nc(SC(C(N)=O)c2ccccc2)c1C#N (stereo not drawn),-,60,-72,.,93,-,58,-
O=C1CN(S(=O)(=O)Cc2ccccc2)C[C@H]2[C@H](c3ccc(C#Cc4cccnc4)cc3)[C@@H](CO)N12,.,.,.,-,.,.,.,.
COc1ccc(N2CCN(c3ncnc4c3cnn4-c3ccc(C)cc3C)CC2)cc1,-,-,-,-,-,-,.,.
CCc1cccc(N=c2c([N+](=O)[O-])nn(-c3ccc(Cl)cc3)n2O)c1,-,-,-,-,-,-,.,.
CC(=O)Oc1ccc(-c2ccc(C(=O)Nc3cccc(S(=O)(=O)N4CCOCC4)c3)cc2)cc1,-,-,-,-,66.2,-,44.0,88.5
